The full data set covers some 7,900 targets. This sample favours those with a hit. About 0.6% of all pairs of compound and target were hits. Unmarked numbers belong to inactive results.

UniProt P68366, sequence (P68366 whole entry, looked up): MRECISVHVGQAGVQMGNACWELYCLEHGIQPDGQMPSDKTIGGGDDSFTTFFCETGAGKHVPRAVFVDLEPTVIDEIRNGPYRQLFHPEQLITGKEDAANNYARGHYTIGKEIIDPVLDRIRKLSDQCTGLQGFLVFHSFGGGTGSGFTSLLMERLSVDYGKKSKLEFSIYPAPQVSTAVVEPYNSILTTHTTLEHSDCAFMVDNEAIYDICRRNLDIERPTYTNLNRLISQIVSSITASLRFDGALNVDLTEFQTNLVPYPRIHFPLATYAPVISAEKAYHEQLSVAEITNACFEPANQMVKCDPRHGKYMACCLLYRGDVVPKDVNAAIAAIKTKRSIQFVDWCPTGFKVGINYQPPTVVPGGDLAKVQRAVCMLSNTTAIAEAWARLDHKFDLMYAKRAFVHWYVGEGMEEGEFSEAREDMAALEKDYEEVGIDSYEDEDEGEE
UniProt Q9NX01, sequence (Q9NX01 whole entry, looked up): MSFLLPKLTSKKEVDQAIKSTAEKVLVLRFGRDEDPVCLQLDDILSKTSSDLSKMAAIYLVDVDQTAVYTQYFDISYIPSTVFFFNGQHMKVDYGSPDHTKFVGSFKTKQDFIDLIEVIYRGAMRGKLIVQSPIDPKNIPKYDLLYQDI
UniProt Q9H4A3, sequence (Q9H4A3 whole entry, looked up): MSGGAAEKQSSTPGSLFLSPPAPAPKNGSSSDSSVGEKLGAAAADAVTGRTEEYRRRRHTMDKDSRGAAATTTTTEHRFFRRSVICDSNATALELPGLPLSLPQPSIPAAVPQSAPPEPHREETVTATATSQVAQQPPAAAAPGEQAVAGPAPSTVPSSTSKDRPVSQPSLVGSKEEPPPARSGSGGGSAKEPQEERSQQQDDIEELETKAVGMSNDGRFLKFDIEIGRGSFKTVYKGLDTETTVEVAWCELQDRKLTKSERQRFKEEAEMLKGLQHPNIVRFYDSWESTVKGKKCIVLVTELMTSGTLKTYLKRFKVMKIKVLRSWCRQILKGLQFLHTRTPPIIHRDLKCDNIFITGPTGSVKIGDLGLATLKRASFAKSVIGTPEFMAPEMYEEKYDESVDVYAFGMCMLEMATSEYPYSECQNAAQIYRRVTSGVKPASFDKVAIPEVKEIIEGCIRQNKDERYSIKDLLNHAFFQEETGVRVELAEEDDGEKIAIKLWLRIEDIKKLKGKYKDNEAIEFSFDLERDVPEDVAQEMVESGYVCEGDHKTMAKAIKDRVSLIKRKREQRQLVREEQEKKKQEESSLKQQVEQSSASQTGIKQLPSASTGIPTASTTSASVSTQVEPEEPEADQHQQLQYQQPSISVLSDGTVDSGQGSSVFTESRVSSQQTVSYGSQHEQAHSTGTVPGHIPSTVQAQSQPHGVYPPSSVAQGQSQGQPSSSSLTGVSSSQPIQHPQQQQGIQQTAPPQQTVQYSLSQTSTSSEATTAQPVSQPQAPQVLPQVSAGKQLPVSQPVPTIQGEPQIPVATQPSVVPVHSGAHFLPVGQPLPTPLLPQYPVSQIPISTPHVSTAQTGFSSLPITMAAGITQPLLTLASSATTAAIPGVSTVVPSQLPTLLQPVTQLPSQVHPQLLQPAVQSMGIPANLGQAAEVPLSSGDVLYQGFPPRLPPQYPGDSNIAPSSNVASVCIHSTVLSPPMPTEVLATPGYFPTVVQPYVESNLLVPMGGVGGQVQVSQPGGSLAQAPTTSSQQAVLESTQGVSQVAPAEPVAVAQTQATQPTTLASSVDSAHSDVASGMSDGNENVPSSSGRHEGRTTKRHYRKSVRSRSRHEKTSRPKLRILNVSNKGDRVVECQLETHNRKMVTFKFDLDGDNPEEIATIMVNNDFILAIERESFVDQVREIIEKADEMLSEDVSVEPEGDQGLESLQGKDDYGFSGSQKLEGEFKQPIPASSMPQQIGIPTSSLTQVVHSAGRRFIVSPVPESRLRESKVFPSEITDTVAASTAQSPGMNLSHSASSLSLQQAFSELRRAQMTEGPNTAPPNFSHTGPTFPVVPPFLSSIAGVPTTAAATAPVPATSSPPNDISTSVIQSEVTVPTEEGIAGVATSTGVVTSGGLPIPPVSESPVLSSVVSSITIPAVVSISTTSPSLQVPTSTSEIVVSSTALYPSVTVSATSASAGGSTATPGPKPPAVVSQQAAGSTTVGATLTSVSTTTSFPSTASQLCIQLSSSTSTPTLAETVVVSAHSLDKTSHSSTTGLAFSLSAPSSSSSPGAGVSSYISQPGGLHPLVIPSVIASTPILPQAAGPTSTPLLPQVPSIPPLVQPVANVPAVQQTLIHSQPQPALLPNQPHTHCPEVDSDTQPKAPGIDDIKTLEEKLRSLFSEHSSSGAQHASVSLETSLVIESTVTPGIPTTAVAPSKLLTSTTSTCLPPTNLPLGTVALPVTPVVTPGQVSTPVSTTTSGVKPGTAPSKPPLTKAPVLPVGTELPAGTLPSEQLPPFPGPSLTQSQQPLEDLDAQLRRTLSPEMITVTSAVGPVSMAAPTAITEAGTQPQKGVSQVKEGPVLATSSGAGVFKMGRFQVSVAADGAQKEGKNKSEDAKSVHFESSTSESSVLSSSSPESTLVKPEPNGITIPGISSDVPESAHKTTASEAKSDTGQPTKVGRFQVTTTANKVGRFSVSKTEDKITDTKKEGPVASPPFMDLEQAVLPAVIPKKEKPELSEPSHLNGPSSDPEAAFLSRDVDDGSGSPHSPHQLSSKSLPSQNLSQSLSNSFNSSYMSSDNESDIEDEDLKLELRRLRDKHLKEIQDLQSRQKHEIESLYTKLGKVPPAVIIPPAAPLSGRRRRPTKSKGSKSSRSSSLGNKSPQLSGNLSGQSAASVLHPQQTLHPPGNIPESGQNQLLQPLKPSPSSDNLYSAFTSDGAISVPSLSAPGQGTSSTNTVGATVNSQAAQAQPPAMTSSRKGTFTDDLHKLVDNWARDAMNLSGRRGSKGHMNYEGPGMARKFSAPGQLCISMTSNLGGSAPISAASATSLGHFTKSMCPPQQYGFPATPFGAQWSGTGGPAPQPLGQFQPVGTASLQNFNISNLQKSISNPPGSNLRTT
UniProt O95155, sequence (O95155 whole entry, looked up): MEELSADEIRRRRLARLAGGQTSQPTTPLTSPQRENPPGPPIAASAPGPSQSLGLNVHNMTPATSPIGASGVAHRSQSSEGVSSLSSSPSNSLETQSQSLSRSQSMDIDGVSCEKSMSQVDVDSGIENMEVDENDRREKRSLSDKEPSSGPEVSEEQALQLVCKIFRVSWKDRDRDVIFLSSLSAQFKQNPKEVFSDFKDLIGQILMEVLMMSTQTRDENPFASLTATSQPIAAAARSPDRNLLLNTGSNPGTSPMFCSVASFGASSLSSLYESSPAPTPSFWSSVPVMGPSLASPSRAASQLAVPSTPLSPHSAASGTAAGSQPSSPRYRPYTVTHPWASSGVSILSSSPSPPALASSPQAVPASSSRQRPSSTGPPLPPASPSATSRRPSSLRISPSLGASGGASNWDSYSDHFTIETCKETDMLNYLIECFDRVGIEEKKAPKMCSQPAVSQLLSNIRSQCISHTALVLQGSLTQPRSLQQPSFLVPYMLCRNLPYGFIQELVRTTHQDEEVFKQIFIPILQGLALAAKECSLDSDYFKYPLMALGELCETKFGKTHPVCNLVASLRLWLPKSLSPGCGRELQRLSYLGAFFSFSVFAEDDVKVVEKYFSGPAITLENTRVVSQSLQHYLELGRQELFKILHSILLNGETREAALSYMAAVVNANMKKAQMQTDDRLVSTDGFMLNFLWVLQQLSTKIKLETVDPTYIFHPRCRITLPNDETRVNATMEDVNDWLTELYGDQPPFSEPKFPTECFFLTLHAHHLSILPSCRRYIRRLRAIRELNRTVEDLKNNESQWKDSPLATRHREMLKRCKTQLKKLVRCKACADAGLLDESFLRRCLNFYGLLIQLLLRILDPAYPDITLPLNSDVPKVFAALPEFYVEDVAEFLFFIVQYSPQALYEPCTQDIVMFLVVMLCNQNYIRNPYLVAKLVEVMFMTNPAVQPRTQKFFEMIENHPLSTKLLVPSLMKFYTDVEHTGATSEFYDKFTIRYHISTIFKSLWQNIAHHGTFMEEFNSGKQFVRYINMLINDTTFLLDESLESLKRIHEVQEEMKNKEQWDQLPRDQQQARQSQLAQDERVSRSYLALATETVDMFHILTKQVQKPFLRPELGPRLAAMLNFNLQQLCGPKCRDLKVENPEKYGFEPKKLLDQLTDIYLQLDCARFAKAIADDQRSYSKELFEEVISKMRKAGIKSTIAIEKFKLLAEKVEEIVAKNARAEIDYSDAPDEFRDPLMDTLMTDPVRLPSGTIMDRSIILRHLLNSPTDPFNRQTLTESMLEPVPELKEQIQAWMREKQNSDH
UniProt Q5VIR6, sequence (Q5VIR6 whole entry, looked up): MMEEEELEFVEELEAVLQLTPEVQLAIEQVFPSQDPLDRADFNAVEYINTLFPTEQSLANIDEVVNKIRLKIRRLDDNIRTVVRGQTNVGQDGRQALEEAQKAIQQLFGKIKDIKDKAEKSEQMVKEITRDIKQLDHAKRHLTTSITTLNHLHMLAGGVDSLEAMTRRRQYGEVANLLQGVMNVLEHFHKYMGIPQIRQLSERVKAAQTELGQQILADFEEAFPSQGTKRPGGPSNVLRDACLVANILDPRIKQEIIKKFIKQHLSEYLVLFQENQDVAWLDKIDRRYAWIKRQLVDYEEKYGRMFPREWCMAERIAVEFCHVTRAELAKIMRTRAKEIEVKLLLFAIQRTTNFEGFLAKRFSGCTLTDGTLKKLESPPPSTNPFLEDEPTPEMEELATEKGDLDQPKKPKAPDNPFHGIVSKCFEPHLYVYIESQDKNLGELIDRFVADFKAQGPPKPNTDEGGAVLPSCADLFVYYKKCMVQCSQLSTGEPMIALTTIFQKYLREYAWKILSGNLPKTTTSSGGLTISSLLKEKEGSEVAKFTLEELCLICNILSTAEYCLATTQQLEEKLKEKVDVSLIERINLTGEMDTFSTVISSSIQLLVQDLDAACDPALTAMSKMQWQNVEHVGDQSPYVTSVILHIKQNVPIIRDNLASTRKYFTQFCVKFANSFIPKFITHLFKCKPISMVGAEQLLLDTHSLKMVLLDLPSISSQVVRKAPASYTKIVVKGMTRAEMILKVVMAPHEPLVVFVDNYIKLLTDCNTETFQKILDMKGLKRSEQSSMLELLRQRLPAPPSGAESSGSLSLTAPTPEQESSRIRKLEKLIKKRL

Compound in this test: CC1=NC(=CC=C1)C2=C(N=C(N2)C(C)(C)C)C3=CC4=NC=CN=C4C=C3
Description: log2 fold change, soluble protein after heating vs DMSO (PISA); higher = thermal stabilisation; K562 cells, 10 uM, 30 min; active = over 0.2 and 3.5 SD of the protein, either way, in both replicates (recomputed). In outline:
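Aliquots of K562 cells (2×10^6 cells/mL) treated with 10 μM compound for 30 min were heated for 3 min over 48°C-58°C. After pooling and extraction in PBS with 0.5% NP-40 at 4°C, soluble protein from a 21,000xg, 90 min spin was quantified by TMTpro 16plex LC-MS/MS with channel sums equalised. Thermal stability is expressed against control samples, from duplicates, as a log2 fold change.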
Take VPS11 (UniProt Q9H270): the log2 fold change is 0.076.
With TXNL4B (UniProt Q9NX01), the log2 fold change was -0.04.
For USP3 (UniProt Q9Y6I4) the value was 0.069.
For TRIM4 (UniProt Q9C037) the value was -0.076; for TMEM128 (UniProt Q5BJH2), -0.054; for VPS53 isoform 4 (UniProt Q5VIR6), -0.031.
On to VPS37A (UniProt Q8NEZ2), for which the log2 fold change was 0.001.
For the target TUBA4A (UniProt P68366), the log2 fold change was 0.04.
Turning to VDAC1 (UniProt P21796), the log2 fold change was 0.012.
As for UBA52 (UniProt P62987), the figure is -0.16; as for VPS28 (UniProt Q9UK41), 0.004; as for UNC119B (UniProt A6NIH7), -0.017.
As to TRMT61A (UniProt Q96FX7), the log2 fold change was -0.083.
On to WNK1 isoform 7 (UniProt Q9H4A3), for which the log2 fold change is -0.019.
Regarding TTI2 (UniProt Q6NXR4), the log2 fold change is 0.023.
For TTC33 (UniProt Q6PID6) the value was -0.189; for UTP3 (UniProt Q9NQZ2), -0.048.
Regarding UBE3B (UniProt Q7Z3V4), the log2 fold change was 0.007.
For VPS13B (UniProt Q7Z7G8) the value was 0.057; for TMEM70 (UniProt Q9BUB7), 0.005.
As to UBE4B isoform 4 (UniProt O95155), the log2 fold change was 0.014.
For UBIAD1 (UniProt Q9Y5Z9) the value was 0.015; for TRIM44 (UniProt Q96DX7), 0.015.
